Results taken from ChEMBL document CHEMBL1961873, “Compounds: GSK PKIS; Assays: Nanosyn kinase panel” (2012).
“And” between values parts separate entries of the source, which are not always exact repeats. Equal values may be shown once.

Legend:
[1] = biological target: Tyrosine-protein kinase Fyn (Homo sapiens) (UniProt P06241); settings: at 1 µM
[2] = biological target: Tyrosine-protein kinase HCK (Homo sapiens) (UniProt P08631); settings: at 0.1 µM
[3] = biological target: Tyrosine-protein kinase HCK (Homo sapiens) (UniProt P08631); settings: at 1 µM
[4] = biological target: Insulin-like growth factor 1 receptor (Homo sapiens) (UniProt P08069); settings: at 0.1 µM
[5] = biological target: Insulin-like growth factor 1 receptor (Homo sapiens) (UniProt P08069); settings: at 1 µM
[6] = biological target: Insulin receptor (Homo sapiens) (UniProt P06213); settings: at 0.1 µM
Insulin receptor (Homo sapiens), sequence (P06213 28-758 limits assumed): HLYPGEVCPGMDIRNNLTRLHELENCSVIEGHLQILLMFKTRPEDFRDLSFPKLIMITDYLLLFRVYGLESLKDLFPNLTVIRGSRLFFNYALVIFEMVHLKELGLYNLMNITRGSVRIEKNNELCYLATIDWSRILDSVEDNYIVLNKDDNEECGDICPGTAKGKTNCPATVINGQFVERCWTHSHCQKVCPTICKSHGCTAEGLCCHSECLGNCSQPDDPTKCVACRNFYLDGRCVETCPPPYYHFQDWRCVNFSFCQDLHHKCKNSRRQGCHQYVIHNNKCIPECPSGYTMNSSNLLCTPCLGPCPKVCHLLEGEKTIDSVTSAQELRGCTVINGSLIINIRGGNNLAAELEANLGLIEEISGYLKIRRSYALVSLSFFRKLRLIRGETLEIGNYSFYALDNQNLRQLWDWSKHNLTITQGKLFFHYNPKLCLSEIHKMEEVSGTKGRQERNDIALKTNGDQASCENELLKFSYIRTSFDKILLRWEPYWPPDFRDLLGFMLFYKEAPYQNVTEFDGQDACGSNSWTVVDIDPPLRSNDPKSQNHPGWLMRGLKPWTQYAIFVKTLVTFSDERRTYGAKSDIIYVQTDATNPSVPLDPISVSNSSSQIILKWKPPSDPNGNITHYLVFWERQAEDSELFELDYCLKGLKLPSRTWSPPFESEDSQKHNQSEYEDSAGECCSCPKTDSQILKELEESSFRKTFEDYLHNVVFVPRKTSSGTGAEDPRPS
Insulin receptor (Homo sapiens), sequence (P06213 763-1382 limits assumed): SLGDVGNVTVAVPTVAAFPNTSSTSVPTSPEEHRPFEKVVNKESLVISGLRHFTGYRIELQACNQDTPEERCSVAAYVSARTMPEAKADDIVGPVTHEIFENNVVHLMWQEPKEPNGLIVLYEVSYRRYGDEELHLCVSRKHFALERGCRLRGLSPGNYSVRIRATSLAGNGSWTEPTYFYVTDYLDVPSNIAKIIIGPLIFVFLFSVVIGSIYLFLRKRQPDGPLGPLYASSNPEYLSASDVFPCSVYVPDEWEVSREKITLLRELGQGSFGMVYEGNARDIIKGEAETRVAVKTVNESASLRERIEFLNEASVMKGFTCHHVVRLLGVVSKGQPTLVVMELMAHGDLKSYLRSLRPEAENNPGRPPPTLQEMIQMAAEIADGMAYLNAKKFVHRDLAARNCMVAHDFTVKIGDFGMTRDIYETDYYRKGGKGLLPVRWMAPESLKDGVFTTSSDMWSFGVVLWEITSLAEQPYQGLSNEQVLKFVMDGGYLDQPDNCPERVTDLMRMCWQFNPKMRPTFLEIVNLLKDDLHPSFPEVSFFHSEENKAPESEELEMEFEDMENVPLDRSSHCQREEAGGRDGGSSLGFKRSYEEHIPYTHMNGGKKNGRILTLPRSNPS

[7] = biological target: Insulin receptor (Homo sapiens) (UniProt P06213); settings: at 1 µM
[8] = biological target: Insulin receptor-related protein (Homo sapiens) (UniProt P14616); settings: at 0.1 µM
[9] = biological target: Insulin receptor-related protein (Homo sapiens) (UniProt P14616); settings: at 1 µM
[10] = biological target: T1, Tyrosine-protein kinase ITK/TSK (Homo sapiens) (UniProt Q08881); settings: at 0.1 µM
T1 sequence (whole entry): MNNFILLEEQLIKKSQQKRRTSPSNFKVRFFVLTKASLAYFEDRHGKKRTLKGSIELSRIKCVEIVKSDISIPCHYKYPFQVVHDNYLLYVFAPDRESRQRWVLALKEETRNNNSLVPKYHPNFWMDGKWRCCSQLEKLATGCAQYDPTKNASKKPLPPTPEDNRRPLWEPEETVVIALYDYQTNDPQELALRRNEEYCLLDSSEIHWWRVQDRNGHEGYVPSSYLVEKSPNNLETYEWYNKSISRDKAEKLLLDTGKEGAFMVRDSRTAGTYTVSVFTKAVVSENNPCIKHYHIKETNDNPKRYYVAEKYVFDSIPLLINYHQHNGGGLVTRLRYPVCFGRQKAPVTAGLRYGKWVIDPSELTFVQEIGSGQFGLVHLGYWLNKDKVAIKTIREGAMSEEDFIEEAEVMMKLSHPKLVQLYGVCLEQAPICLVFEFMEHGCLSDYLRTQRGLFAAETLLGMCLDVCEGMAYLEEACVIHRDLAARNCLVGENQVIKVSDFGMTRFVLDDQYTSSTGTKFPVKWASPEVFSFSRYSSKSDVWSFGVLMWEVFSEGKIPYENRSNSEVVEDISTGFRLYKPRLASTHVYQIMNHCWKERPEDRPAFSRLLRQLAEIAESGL

[11] = biological target: T1, Tyrosine-protein kinase ITK/TSK (Homo sapiens); settings: at 1 µM
[12] = biological target: Tyrosine-protein kinase JAK1 (Homo sapiens) (UniProt P23458); settings: at 0.1 µM
Tyrosine-protein kinase JAK1 (Homo sapiens), sequence (P23458 whole entry): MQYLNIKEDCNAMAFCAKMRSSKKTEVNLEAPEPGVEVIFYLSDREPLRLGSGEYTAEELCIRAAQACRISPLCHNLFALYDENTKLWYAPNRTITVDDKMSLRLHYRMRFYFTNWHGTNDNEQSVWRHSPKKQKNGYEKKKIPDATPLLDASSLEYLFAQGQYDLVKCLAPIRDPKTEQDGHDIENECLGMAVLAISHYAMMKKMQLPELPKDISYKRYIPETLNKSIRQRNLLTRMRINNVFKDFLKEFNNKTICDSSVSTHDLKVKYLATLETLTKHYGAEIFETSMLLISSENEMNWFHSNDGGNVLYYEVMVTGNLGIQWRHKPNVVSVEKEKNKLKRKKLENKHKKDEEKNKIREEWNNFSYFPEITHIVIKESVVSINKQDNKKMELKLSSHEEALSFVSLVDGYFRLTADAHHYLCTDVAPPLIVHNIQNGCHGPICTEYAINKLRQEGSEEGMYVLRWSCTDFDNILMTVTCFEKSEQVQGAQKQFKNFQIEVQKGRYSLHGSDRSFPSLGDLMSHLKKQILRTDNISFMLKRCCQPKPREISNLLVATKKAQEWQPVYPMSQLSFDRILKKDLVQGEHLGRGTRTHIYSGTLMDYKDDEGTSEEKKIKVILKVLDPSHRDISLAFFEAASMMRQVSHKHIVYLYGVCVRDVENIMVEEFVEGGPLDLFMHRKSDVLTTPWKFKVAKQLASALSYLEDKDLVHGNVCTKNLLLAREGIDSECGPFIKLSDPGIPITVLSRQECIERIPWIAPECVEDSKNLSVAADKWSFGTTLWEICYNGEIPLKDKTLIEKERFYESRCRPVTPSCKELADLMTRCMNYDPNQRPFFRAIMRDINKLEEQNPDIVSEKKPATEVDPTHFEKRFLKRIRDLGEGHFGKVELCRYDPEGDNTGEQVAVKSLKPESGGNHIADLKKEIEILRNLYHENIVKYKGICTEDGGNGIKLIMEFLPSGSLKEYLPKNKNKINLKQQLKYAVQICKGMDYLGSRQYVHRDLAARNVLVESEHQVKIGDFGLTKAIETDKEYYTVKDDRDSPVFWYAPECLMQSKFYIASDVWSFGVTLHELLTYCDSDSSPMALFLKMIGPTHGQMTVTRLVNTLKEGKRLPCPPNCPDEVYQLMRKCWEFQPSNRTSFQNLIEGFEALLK

[13] = biological target: Tyrosine-protein kinase JAK1 (Homo sapiens) (UniProt P23458); settings: at 1 µM
[14] = biological target: Tyrosine-protein kinase JAK2 (Homo sapiens) (UniProt O60674); settings: at 0.1 µM
[15] = biological target: Tyrosine-protein kinase JAK2 (Homo sapiens) (UniProt O60674); settings: at 1 µM
[16] = biological target: T2, Tyrosine-protein kinase JAK3 (Homo sapiens) (UniProt P52333); settings: at 0.1 µM
T2 sequence (whole entry): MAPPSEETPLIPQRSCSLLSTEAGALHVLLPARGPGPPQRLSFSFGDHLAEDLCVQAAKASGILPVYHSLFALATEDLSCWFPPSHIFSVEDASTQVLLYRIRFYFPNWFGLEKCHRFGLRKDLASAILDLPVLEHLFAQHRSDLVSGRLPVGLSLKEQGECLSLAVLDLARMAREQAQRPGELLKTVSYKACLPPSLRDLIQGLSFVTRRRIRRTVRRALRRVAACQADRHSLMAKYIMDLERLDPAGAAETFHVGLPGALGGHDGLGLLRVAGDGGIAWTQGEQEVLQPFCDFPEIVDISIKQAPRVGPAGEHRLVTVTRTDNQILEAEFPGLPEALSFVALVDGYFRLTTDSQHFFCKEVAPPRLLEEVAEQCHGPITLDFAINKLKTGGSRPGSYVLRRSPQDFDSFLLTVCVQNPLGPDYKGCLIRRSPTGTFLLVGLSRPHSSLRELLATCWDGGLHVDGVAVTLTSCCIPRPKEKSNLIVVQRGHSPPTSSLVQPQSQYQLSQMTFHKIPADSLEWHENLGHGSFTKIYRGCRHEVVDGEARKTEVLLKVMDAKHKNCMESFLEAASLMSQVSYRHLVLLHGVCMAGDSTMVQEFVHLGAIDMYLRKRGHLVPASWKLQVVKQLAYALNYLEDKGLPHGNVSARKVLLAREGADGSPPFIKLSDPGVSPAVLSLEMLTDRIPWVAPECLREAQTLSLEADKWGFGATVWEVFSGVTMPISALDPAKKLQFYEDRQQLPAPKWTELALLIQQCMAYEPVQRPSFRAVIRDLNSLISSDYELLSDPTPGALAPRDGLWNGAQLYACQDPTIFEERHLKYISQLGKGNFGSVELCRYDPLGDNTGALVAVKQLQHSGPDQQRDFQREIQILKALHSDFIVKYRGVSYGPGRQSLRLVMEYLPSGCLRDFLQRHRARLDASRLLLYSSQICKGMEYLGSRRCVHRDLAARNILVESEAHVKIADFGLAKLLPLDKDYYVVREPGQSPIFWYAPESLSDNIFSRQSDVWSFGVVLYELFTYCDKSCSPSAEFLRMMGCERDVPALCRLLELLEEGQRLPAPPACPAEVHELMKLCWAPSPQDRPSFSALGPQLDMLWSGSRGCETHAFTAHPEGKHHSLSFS

[17] = biological target: T2, Tyrosine-protein kinase JAK3 (Homo sapiens); settings: at 1 µM
[18] = biological target: Vascular endothelial growth factor receptor 2 (Homo sapiens) (UniProt P35968); settings: at 0.1 µM
Vascular endothelial growth factor receptor 2 (Homo sapiens), sequence (P35968 whole entry): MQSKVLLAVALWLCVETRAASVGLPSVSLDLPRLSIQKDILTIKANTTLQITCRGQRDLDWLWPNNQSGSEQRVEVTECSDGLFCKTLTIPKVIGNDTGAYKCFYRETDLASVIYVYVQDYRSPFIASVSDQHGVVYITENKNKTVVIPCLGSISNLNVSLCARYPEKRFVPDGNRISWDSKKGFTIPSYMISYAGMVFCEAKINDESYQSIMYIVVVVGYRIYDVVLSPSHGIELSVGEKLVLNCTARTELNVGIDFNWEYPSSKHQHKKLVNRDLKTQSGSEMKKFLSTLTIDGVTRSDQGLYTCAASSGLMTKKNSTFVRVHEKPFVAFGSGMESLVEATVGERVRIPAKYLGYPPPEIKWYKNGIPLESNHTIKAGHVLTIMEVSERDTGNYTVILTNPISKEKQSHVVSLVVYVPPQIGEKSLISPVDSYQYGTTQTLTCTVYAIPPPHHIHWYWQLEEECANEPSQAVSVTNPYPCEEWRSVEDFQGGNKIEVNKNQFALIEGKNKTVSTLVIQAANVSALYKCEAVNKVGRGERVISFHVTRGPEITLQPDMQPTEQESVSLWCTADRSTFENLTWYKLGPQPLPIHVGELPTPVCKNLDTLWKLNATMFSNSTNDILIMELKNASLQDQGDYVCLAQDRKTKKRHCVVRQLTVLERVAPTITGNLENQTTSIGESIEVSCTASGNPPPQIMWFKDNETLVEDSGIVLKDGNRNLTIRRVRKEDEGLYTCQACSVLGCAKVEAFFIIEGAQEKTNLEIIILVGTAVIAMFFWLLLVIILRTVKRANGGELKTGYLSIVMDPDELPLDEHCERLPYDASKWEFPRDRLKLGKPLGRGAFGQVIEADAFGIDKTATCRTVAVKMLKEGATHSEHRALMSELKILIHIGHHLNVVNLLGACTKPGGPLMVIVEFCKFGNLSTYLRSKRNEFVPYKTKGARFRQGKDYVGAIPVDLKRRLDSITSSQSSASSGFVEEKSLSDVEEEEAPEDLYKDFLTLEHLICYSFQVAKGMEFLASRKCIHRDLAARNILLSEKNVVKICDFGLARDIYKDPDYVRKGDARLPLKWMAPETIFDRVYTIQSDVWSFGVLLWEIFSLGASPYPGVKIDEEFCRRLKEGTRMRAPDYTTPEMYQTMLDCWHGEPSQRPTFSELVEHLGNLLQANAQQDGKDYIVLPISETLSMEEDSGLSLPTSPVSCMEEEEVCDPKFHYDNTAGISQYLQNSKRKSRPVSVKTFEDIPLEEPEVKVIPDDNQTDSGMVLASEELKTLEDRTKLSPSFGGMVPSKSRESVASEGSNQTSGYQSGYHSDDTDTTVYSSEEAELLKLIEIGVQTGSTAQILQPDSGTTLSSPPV

[19] = biological target: Vascular endothelial growth factor receptor 2 (Homo sapiens) (UniProt P35968); settings: at 1 µM
[20] = biological target: Mast/stem cell growth factor receptor Kit (Homo sapiens) (UniProt P10721); settings: at 0.1 µM;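 further: values are mean inhibition of KIT, from the GSK PKIS dataset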

Tyrosine-protein kinase HCK (Homo sapiens), sequence (P08631 2-526 limits assumed): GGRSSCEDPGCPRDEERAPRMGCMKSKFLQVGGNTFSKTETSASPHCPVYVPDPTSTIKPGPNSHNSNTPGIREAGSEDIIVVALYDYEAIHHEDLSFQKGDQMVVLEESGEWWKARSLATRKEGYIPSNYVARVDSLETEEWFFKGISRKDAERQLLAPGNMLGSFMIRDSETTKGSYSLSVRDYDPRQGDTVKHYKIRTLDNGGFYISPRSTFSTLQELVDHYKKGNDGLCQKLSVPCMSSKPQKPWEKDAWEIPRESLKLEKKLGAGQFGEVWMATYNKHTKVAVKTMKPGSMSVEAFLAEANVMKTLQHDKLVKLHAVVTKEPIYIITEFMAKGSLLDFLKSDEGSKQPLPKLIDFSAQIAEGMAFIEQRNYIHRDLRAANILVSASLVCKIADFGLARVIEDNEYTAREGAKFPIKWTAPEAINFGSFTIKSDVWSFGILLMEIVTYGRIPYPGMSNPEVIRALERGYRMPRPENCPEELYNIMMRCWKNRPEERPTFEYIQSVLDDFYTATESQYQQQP
Tyrosine-protein kinase Fyn (Homo sapiens), sequence (P06241 2-537 limits assumed): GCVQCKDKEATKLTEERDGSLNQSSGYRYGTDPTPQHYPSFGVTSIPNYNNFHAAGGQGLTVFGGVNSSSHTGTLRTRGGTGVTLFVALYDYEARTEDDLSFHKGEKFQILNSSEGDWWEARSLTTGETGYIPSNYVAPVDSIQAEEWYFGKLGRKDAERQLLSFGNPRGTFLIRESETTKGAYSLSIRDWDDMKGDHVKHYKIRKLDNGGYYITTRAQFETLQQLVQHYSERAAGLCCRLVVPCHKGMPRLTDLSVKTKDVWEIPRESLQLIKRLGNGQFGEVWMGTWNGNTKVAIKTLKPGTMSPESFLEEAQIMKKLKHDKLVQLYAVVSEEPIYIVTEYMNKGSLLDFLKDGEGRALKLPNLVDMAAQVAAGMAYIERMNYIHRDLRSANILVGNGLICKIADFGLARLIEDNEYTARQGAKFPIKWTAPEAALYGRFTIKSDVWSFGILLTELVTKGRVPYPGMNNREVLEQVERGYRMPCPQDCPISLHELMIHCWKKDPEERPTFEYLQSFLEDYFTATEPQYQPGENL

| SMILES | inhibition [1] | inhibition [2] | inhibition [3] | inhibition [4] | inhibition [5] | inhibition [6] | inhibition [7] | inhibition [8] | inhibition [9] | inhibition [10] | inhibition [11] | inhibition [12] | inhibition [13] | inhibition [14] | inhibition [15] | inhibition [16] | inhibition [17] | inhibition [18] | inhibition [19] | inhibition [20] |
| --- | --- | --- | --- | --- | --- | --- | --- | --- | --- | --- | --- | --- | --- | --- | --- | --- | --- | --- | --- | --- |
| NS(=O)(=O)c1ccc(N/N=C2\C(=O)Nc3cccc(CCc4ccncc4)c32)cc1 | 4.54% | 2.52% | 6.49% | 1.21% | 1.06% | 4.32% | 5.06% | -0.57% | 0.48% | 0.79% | 2.79% | -0.35% | 1.96% | 0.5% | 1.19% | 0.74% | 5.91% | 19.6% | 46.7% | 27% |
| CS(=O)(=O)CCNCc1ccc(-c2ccc3ncnc(Nc4ccc(OCc5ccccc5)cc4)c3c2)o1 | 14.9% | 7.13% | 14.3% | 1.22% | 2.03% | -0.92% | 2.86% | 1.91% | 2.07% | 0.71% | 2.16% | 6.4% | 5.72% | 1.29% | 0.35% | -2% | -1.45% | 3.83% | 6.56% | 2.46% |
| Cn1c(-c2nonc2N)nc2cnccc21 | 2.28% | 6.35% | 6.33% | 1.93% | 3.66% | 5.09% | 6.68% | 2.16% | -0.85% | 1.03% | 1.68% | 4.75% | 2.08% | 1.45% | 1.42% | -1.06% | -0.29% | 4.81% | 12.2% | 4.67% |
| CS(=O)(=O)CCNCc1ccoc1-c1ccc2ncnc(Nc3ccc(OCc4ccccc4)cc3)c2c1 | 7.94% | 0.7% | 5.65% | 1.37% | -0.73% | 0.36% | 1.13% | -1.72% | 0.44% | -0.12% | 1.03% | -1.22% | -0.53% | -0.17% | -0.95% | -0.19% | 0.82% | 3.88% | 5.6% | 1.94% |
| CC1(C)CC(n2cnc(-c3ccc(F)cc3)c2-c2ccnc(N)n2)CC(C)(C)N1 | 2.65% | 2.18% | 3.22% | 1.3% | 3.3% | 4.97% | 4.07% | -0.08% | -1.13% | 0.29% | 0.97% | -2.83% | 1.68% | 0.57% | -0.41% | -0.01% | -0.6% | -0.9% | 5.32% | -0.71% |
| COc1cc2c(cc1Nc1nc(Nc3cccc(F)c3C(N)=O)c3cc[nH]c3n1)N(C(=O)CN1CCN(C(C)C)CC1)CC2 | 2.53% | 1.66% | 2.73% | 57.8% | 87.7% | 69.1% | 88.2% | 6.85% | 44.3% | 1.77% | 4.16% | -0.19% | -3.81% | 0.65% | 2.21% | 0.64% | 6.68% | 0.99% | 9.98% | -1.31% |
| CN1CCC(C(=O)Nc2n[nH]c3nc(-c4ccc(O)cc4)c(Br)cc23)CC1 | 2.18% and 4.52% | 3.06% and 2.78% | 6.08% and 4.64% | -4.96% and 3.55% | -5.49% and 3.41% | 5.36% and 4.34% | 4.73% and 6.55% | 2.54% and -0.17% | 2.5% and 1.64% | -2.09% and 0.57% | -1.94% and 1.71% | 2.37% and 1.02% | 19.7% and 3.43% | 1.01% and -0.3% | 1.49% and 1.42% | -3.69% and -1.35% | -2.24% and 0.59% | 7.52% and 6.12% | 24.5% and 23.2% | 3.81% and 2.92% |
| O=C(O[C@H]1CN[C@H](C#Cc2cc3ncnc(Nc4ccc5c(cnn5Cc5ccccc5)c4)c3s2)C1)N1CCOCC1 | 8.19% | -0.73% | 3.3% | -2.85% | -0.43% | 2.89% | 1.79% | -1.64% | -2.28% | -1.11% | -0.49% | 0.1% | 3.26% | -0.37% | -1.59% | -0.78% | 1.24% | -0.01% | 8.91% | -3.59% |
| COc1cccc(-n2ncc3c(N/N=C/c4ccc(C(=O)NCCN(C)C)cc4)ncnc32)c1 | 84.5% | 23.1% | 68.8% | 3.78% | 4.69% | 0.94% | 1.97% | 5.09% | 1.31% | 2.07% | 8.64% | 4.89% | 18.1% | 2.63% | 14.1% | 0.22% | 15.4% | 43.6% | 68.7% | 15.5% |
| NS(=O)(=O)c1ccc(N/N=C2\C(=O)Nc3ccc(C(=O)NCc4ccncc4)cc32)cc1 | 50.9% | 5.39% | 16.3% | 10.1% | 9.32% | 1.24% | 3.32% | 2.61% | 2.45% | 0.99% | 3.12% | 3.77% | 9.66% | 0.74% | 1.38% | -0.81% | 6.2% | 7.35% | 34.5% | 4.44% |
| COc1cc(Nc2ncc(-c3ccccc3)o2)cc(OC)c1 | 26.5% | 8.41% | 19.9% | -0.03% | 4.18% | 1.03% | 5.64% | 2.92% | 2.43% | -0.12% | 3.63% | -0.99% | 5.5% | 2.04% | 1.78% | -3.48% | -1.92% | 6.74% | 19.3% | 78.5% |
| NC(=O)c1ccc2c(-c3ccnc(NCCCO)n3)c(-c3ccc(F)cc3)nn2c1 | 5.23% | 7.1% | 15.6% | 3.95% | 6.12% | 10.3% | 6.62% | 4.18% | 4.01% | 1.32% | 1.77% | 0.15% | 4.59% | 1.16% | 2.01% | -1.31% | -0.86% | 6.05% | 16.6% | 6.24% |
| CC1=C(C(=O)Nc2ccc3[nH]nc(C)c3c2)C(c2ccc(C(F)(F)F)cc2)CC(=O)N1 (stereo not given) | 2.72% | 4.64% | 9.34% | 2.37% | 3.78% | 0.03% | 1.72% | 2.64% | 1.26% | 1.81% | 7.86% | 38.5% | 70.7% | 31.1% | 82.4% | 15.6% | 68.8% | 5.36% | 11% | 2.41% |
